According to article PMC4336329 (PLoS ONE, 2015):
The whole screen tested about 310,000 compounds, of which about 14,000 (4.5%) showed an effect of 50% or more. Effects have a minus sign here. The sample as a whole holds a higher share of strong results than the screen did.

Molecular target: human ether-à-go-go-related gene (hERG) potassium channel (human, UniProt Q12809)
Assay: primary screen, population patch clamp on CHO cells stably expressing hERG; higher = less effect of the substance
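Also: peak tail current of the secondary pulse compared with the same well before compound.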

Chain of human ether-à-go-go-related gene (hERG) potassium channel (Q12809 whole entry, looked up): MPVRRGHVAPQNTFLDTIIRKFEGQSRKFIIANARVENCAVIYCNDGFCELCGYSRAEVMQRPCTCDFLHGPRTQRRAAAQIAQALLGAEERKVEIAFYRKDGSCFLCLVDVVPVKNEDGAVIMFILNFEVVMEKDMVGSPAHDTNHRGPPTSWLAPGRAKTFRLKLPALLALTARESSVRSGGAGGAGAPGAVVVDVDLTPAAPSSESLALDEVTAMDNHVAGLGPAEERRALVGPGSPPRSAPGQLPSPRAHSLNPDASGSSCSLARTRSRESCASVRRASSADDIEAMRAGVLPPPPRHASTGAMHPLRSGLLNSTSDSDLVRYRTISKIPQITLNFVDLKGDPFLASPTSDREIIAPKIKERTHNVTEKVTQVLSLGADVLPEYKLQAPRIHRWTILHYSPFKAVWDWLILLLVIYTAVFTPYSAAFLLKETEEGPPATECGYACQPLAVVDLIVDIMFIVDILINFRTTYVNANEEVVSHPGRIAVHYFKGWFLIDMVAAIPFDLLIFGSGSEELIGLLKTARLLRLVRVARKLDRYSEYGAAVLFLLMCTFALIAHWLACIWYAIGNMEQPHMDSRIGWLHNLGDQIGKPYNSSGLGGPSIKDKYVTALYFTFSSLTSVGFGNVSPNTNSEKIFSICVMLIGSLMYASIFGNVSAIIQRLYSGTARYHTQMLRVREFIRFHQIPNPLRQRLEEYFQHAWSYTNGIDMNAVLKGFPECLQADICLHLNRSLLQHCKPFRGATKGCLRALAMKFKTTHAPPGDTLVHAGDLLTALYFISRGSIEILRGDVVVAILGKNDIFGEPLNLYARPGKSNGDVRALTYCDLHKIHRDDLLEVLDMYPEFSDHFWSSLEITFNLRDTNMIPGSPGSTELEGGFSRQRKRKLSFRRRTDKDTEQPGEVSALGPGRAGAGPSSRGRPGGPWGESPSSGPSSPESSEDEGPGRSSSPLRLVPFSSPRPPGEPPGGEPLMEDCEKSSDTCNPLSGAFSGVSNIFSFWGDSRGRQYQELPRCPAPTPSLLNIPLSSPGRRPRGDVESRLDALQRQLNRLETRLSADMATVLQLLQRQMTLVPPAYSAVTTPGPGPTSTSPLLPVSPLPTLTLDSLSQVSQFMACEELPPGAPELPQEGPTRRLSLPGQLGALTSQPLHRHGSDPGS

Row | Compound | hERG current change (%, negative = inhibition) at 10uM [%]
1 | CCOc1ccc2oc(C(=O)N3CCN(c4ccccc4OCC)CC3)c(C)c2c1 | -52.6
2 | COC(=O)c1ccc2c(c1)C(C)(C)C(/C=C/c1ccc(O)cc1)=[N+]2C.[I-] | -70.9
3 | Cl.OCCN1CCN(c2nc(NCc3ccco3)c3ccccc3n2)CC1 | -75.3
4 | CCn1c(SCC(=O)Nc2nc(-c3ccc(C)cc3)cs2)nnc1-c1ccccc1 | -1.44
5 | COc1ccc(S(=O)(=O)N2CCOCC2)cc1NC(=O)c1sccc1C | -3.22
6 | CCn1cc(CN2CCc3c([nH]c4ccccc34)C2c2ccc(F)c(OC)c2)c(C)n1 (stereo not drawn) | 6.94
7 | O=C(CSc1nnc(-c2ccncc2)n1Cc1ccco1)Nc1ccccc1F | -20.4
8 | CCOC(=O)c1ccc(Oc2nc(OC)nc(N(C)C)n2)cc1 | 6.27
9 | Cc1ccccc1NC(=O)C1CCN(C2=NS(=O)(=O)c3ccccc32)CC1 | -15.2
10 | Cl.NS(=O)(=O)c1cccc(N2CCNCC2)c1 | 11.7
11 | COc1cc(C(=O)N2CCN(C/C=C/c3ccccc3)CC2)cc(OC)c1OC | -35
12 | CCOc1ccc(/C=N\NC(=O)c2c(C)nc3cc(C)ccn23)cc1 | -2.47
13 | CCC(CO)[n+]1c(C)cc(/C=C2\Sc3ccccc3N2Cc2ccccc2)cc1C.[Br-] (stereo not drawn) | -75.6
14 | CCC(=O)c1ccccc1OCCN1CCN(Cc2ccccc2)CC1.O=C(O)C(=O)O | -59.1
15 | CC(=O)c1ccc(NC(=O)C2=CC(c3cccs3)=NS(=O)(=O)N2C)cc1 | -0.218
16 | CCn1c(=O)c2c(nc3n2CCCN3CCc2ccccc2)n(C)c1=O | -21.2
17 | CN1CCN(Cc2nc3ccccc3c(=O)[nH]2)CC1 | 6.57
18 | CCN1C(=NCCOC)N[C@@H](c2cccc(F)c2)C(C(=O)OC)=C1C | -14.3
19 | CC(=O)c1cc(C#N)c(SCc2ccc([N+](=O)[O-])cc2)nc1C | 17.7
20 | Cc1ccc(C)c(-n2c(=O)c(C#N)cc3c(=O)n4ccccc4nc32)c1 | 30.5
21 | CCC1Oc2ccc(C)cc2N(CC(=O)NCc2cccc(OC)c2)C1=O (stereo not drawn) | -8.94
22 | CCN1CCN(C(c2cccs2)C(C)NC(=S)Nc2cc(C)ccc2C)CC1 (stereo not drawn) | -68.5
23 | CCOC(=O)C1(CCCc2ccccc2)CCN(C(=O)c2cc(C)nc(C)n2)CC1 | -16.4

Row | Compound | hERG current change (%, negative = inhibition) at 10uM [%]
24 | CN(CC(=O)Nc1ccccc1Cl)C(=O)C1CCN(C(=O)c2ccc(F)cc2)CC1 | -20.9
25 | COC(=O)c1ccc(CSc2nc3sc(C)c(C)c3c(=O)[nH]2)cc1 | 0.764
26 | COC/C=C/C1=CC2=CC(=O)C(C)(OC(=O)c3cnc4ccccc4n3)C(=O)C2=CN1Cc1ccco1 (stereo not drawn) | 0.0609
27 | O=C(NCCCC1CCCC1)C1CCC(=O)N(Cc2ccc(Cl)cc2)C1 (stereo not drawn) | -61.4
28 | O=c1[nH]c(CN2CCN(C/C=C/c3ccccc3)CC2)nc2cc(Cl)ccc12 | -106
29 | Cc1c(OC(=O)c2ccc([N+](=O)[O-])cc2)c2c(c[n+]1C)COC(C)(C)OC2.[I-] | 9.15
30 | COc1ccc(-n2c(SC3CCOC3=O)nc3ccccc3c2=O)cc1OC (stereo not drawn) | -4.64
31 | O=C1COc2ccc(C(=O)COC(=O)c3ncc(Cl)c(Cl)c3Cl)cc2N1 | 36.6
32 | COC(=O)C1=C(C)N(c2cccc(Cl)c2)C(=O)C1 | 9.01
33 | COc1ccc(C(=O)O)cc1S(=O)(=O)Nc1cccc(C)c1 | -18.9
34 | COc1ccc(N(CC(=O)Nc2ccc3c(c2)OCCO3)S(=O)(=O)c2c(C)noc2C)cc1 | -6.74
35 | COc1cc2[nH]c3c(=O)n(CCN4CCCCC4)cnc3c2cc1OC | 6.02
36 | CCc1nc2cc([N+](=O)[O-])c([N+](=O)[O-])cc2[nH]1 | -14.5
37 | CCCCC1=CC2=CC(=O)C(C)(OC(=O)CC)C(=O)C2=CN1CCc1c[nH]c2ccccc12 (stereo not drawn) | -3.97
38 | O=C(NCC1CCCN(C(=O)c2cc(Cl)ccc2F)C1)c1ccc(F)cc1 (stereo not drawn) | -6.65
39 | Cc1ccc(N)c(N)c1 | 6.61
40 | COc1ccc(Cl)cc1NC(=O)NCC1CCN(Cc2ccccc2F)CC1 | -37.7
41 | CN(CCc1ccccn1)Cc1ccc(Cl)cc1 | -53.7
42 | O=C(c1c(F)cccc1F)N1CCCC(c2nc(-c3ccc(F)cc3)no2)C1 (stereo not drawn) | -6.69
43 | O=C(Nc1cccc(Cl)c1)OC1CCCCc2cccnc21 (stereo not drawn) | 4.75
44 | CCOC(=O)c1c(CN2CCCCC2)n(C)c2cc(Br)c(OC)cc12 | -31.7
45 | COc1cc(-c2cc(C(=O)Nc3nc4ccccc4s3)c3ccccc3n2)cc(OC)c1OC | 35.9
